These results are taken from PubChem BioAssay AID434970 (Sanford-Burnham Center for Chemical Genomics, 2010).

Among all 11,000 compounds or so, about 310 (2.8%) were called active. This is one part of a sample in which actives are shown more often than they occur. Rule as the data show it: active = activity change below about -85%; inactive = the rest.

The subject of the experiment is intestinal alkaline phosphatase [Mus musculus]. Kind of experiment: mouse intestinal phosphatase enzyme activation – biochemical, luminescence, single concentration, confirmation (AID 434970). The settings on record: purified mouse IAP, CDP-Star luminescence, 30 min, at 10 µM; activation factor: measured here: IAP activation factor, stronger effect = higher value; activity change, negative = activation: stronger effect = lower value.
Consider `Cc1csc(C(=O)O)c1-n1cccc1`, for which the activation factor was 0.908 and the activity change, negative = activation was 9.2% (inactive).

For `COc1ccc(-c2nnc(SCC(=O)N3CCOCC3)n2C)cc1OC`, the activation factor was determined as 1.07 and the activity change, negative = activation is -7.45% (inactive).

As to `O=[N+]([O-])c1ccc2n[nH]nc2c1`, the activation factor is 1.02 and the activity change, negative = activation was -2.4% (inactive).

For the molecule `C#CCOCCOCCOCCNc1nc(N2CCN(C(=O)CCCCCCCCCCNC(=O)[C@H]([C@@H](C)CC)n3cc(CCCCN=C(N)N)nn3)CC2)nc(N2CCN(C(=O)CCCCCCCCCCNC(=O)[C@H](CO)n3cc(CCCSC)nn3)CC2)n1`, the activation factor came out at 15.4 and the activity change, negative = activation was -1440% (active).

Regarding `COc1ccc(Cl)cc1C(=O)NCc1cnn(C)c1C`, the activation factor was 0.932 and the activity change, negative = activation was 6.75% (inactive).

For `Cc1cccc(NC(=S)NC2CC3CCCC(C2)N3CC(C)C)c1` (centres undefined), the activation factor worked out at 2.45 and the activity change, negative = activation is -145% (active).

For `CCCCOC(=O)c1ccc(NC(=O)Nc2ccc(OC)c(OC)c2)cc1`, the activation factor is 1.64 and the activity change, negative = activation is -63.5% (inactive).

On to `CCN1Cc2cc(OC)ccc2-c2ccccc2S1(=O)=O`, for which the activation factor turned out to be 1.15 and the activity change, negative = activation is -14.7% (inactive).

As for `Cc1ccc(NC(=S)NC2CCSc3ccccc32)cc1C` (centres undefined), the activation factor was 2.71 and the activity change, negative = activation is -172% (active).

As to `Cc1nn(Cc2c(Cl)cccc2Cl)c(C)c1NC(=O)c1cn(-c2ccccc2)nc1-c1ccccc1`, the activation factor was 1.74 and the activity change, negative = activation is -73.8% (active).

For `CC[C@]12c3[nH]c4ccc(OC)cc4c3CCN1C(=O)C(CC(=O)NCCC1=CCCCC1)C[C@@H]2C(=O)N1CCN(C(=O)C2CC2)CC1` (some centres undefined), the activation factor amounted to 1.01 and the activity change, negative = activation is -1.4% (inactive).

As for `CCOC(=O)N1CCN(C(=O)c2ccc3c(=O)n(CCC4=CCCCC4)c(=O)[nH]c3c2)CC1`, the activation factor is 0.936 and the activity change, negative = activation is 6.4% (inactive).

Regarding `O=C(Nc1cccc(Cl)c1)NC1(C(=O)NCc2cccs2)CCCCC1`, the activation factor is 1.62 and the activity change, negative = activation is -61.7% (inactive).

On to `COC(=O)c1c(NC(=O)Nc2ccc(Cl)cc2)sc(C)c1C`, for which the activation factor was 0.99 and the activity change, negative = activation is 1% (inactive).

Turning to `COC(=O)c1ccc(NC(=S)NC2CCc3ccccc32)cc1` (centres undefined), the activation factor was 1.51 and the activity change, negative = activation is -50.8% (inactive).

`CCOC(=O)C1C(C(=O)OC)=C(C2=CCCCC2)c2ccccc2N1S(=O)(=O)C(F)(F)F` (centres undefined): the activation factor came out at 0.97 and the activity change, negative = activation is 3% (inactive).

With `O=C(OCC1OC2C(Oc3nc(=O)ccn32)C1O)c1ccccc1` (centres undefined), the activation factor turned out to be 1.02 and the activity change, negative = activation is -1.5% (inactive).

For `COc1ccc(NC(=O)NC23CC4(C)CC(C)(CC(C)(C4)C2)C3)cc1`, the activation factor is 2.08 and the activity change, negative = activation was -108% (active).

For the molecule `Cc1ccc(SCc2nc3ccccc3n2CC(=O)Nc2ccc(Cl)cc2)cc1`, the activation factor worked out at 1.85 and the activity change, negative = activation is -85.5% (active).

Consider `COc1ccc(Cc2nc3ccc(C(=O)NCc4ncc(C)[nH]4)cc3o2)cc1OC`, for which the activation factor turned out to be 0.927 and the activity change, negative = activation was 7.3% (inactive).

`O=C1[C@@H](Oc2ccccc2)[C@@H](c2ccccc2)N1c1ccccc1`: the activation factor came out at 0.938 and the activity change, negative = activation is 6.25% (inactive).

For `O=S(=O)(Nc1ccc(Cl)c(C(F)(F)F)c1)c1cnc[nH]1`, the activation factor is 0.887 and the activity change, negative = activation is 11.3% (inactive).

With `COc1cccc(OCC(=O)Nc2ccccc2NC(C)=O)c1`, the activation factor was determined as 1.08 and the activity change, negative = activation was -8.25% (inactive).

Turning to `COc1ccc(C2=NO[C@@H]3C(=O)N(c4cccc(C)c4C)C(=O)[C@H]23)cc1OC`, the activation factor is 0.93 and the activity change, negative = activation is 6.95% (inactive).

In the case of `N#Cc1c(-c2ccc(Cl)cc2)ccn2nc(CCC(=O)O)nc12`, the activation factor came to 1.15 and the activity change, negative = activation is -15.3% (inactive).

With `CCCCc1ccc(CC(=O)O)cc1`, the activation factor was 0.907 and the activity change, negative = activation is 9.3% (inactive).

For the molecule `CSc1cccc(NC(=O)NCc2cccc(CNC(=O)Nc3cccc(SC)c3)c2)c1`, the activation factor was 1.62 and the activity change, negative = activation was -61.9% (inactive).

On to `CC(=O)OC(C(=O)NC1CCCCC1)c1cccc(C)c1` (centres undefined), for which the activation factor is 1.04 and the activity change, negative = activation was -4.4% (inactive).

As for `CCn1nc(C)c(CN2CCC(C(=O)Nc3cccc(-c4cccc(Cl)c4)c3)CC2)c1C`, the activation factor was 4.74 and the activity change, negative = activation is -374% (active).

For `Cc1cc(OCC(=O)Nc2cccc(S(=O)(=O)N3CCCCC3)c2)ccc1Cl`, the activation factor is 1.81 and the activity change, negative = activation is -81.3% (inactive).

Regarding `CCOC(=O)C1=C(C)OC(N)=C(C#N)C1c1cc2cc(C)ccc2nc1N1CCCCC1` (centres undefined), the activation factor amounted to 1.02 and the activity change, negative = activation was -1.65% (inactive).

Consider `CC(C)Oc1ccc(/C=N/NC(=O)C(CSCc2ccccc2)NC(=O)c2ccc([N+](=O)[O-])cc2)cc1` (centres undefined), for which the activation factor turned out to be 0.941 and the activity change, negative = activation was 5.95% (inactive).

With `C[C@H](CO)N1C[C@H](C)[C@@H](CN(C)C(=O)Nc2ccccc2)Oc2ccc(NC(=O)Nc3ccccc3)cc2C1=O`, the activation factor came out at 2.23 and the activity change, negative = activation is -123% (active).

On to `CCCn1ncc(CN2CCC(C(=O)Nc3cccc(-c4cccc(F)c4)c3)CC2)c1C`, for which the activation factor is 5.28 and the activity change, negative = activation is -428% (active).

Take `O=C(Nc1ccc(F)cc1)Nc1ccccc1N1CCCCC1`: the activation factor was found to be 1.58 and the activity change, negative = activation was -57.8% (inactive).

Turning to `COc1cc(NC(=O)C2CCCN(c3ncccn3)C2)cc(OC)c1` (centres undefined), the activation factor stood at 1.11 and the activity change, negative = activation is -10.6% (inactive).

Regarding `COc1ccc(CN(CC(O)COCc2ccccc2)S(=O)(=O)c2ccccc2Br)cc1OC` (centres undefined), the activation factor came out at 1.04 and the activity change, negative = activation is -3.55% (inactive).

For `COc1cccc(C(C)NC(=O)Nc2cccc(C(F)(F)F)c2)c1` (centres undefined), the activation factor turned out to be 3.84 and the activity change, negative = activation was -284% (active).

Take `COc1ccc(C(=O)Nc2cccc(C(C)=O)c2)c(OC)c1OC`: the activation factor came to 0.951 and the activity change, negative = activation is 4.95% (inactive).

Turning to `COC(=O)c1cn(NC(=O)C2CCCO2)c(=O)c2ccccc12` (centres undefined), the activation factor amounted to 1.03 and the activity change, negative = activation was -3.3% (inactive).

Regarding `CC(=O)NC1=NN(C(C)=O)C(c2cccs2)S1` (centres undefined), the activation factor is 1.08 and the activity change, negative = activation is -8% (inactive).

For the molecule `NC(=O)NC[C@@H]1CC[C@@H](Cc2ccc(-c3ccccc3)cc2)O1`, the activation factor stood at 1.01 and the activity change, negative = activation was -0.6% (inactive).

As to `CC(C)N(C(=O)[C@H]1C[C@H](CC(=O)NCCC2=CCCCC2)C(=O)N2CCc3c([nH]c4ccc(Cl)cc34)[C@]12C)C(C)C`, the activation factor worked out at 1.23 and the activity change, negative = activation was -23.5% (inactive).

Take `CCOC(=O)c1c(NC(=O)CSc2nnc(CNc3ccc(F)cc3)o2)sc(C(C)=O)c1C`: the activation factor is 0.797 and the activity change, negative = activation is 20.2% (inactive).

Consider `CC1N(O)C(C)(C)C(c2ccccc2)=[N+]1[O-]` (centres undefined), for which the activation factor was 1.08 and the activity change, negative = activation is -7.85% (inactive).

In the case of `CCC(C)NC(=O)Nc1ccc2c(c1)N(C)C(=O)c1ccccc1S2` (centres undefined), the activation factor was 2 and the activity change, negative = activation is -100% (active).

Regarding `COc1cccc(NC(=O)Nc2ccc(C(C)(C)C)cc2)c1`, the activation factor was found to be 2.18 and the activity change, negative = activation was -118% (active).

With `COc1cc2oc(=O)cc(-c3ccc(-c4ccc(C)cc4)cc3)c2c(OC)c1OC`, the activation factor was found to be 0.934 and the activity change, negative = activation is 6.55% (inactive).

For the molecule `CC(=O)NCC(=O)N(c1c(C)n(C)n(-c2ccccc2)c1=O)C1(C(=O)NC2CCCC2)CCCCC1`, the activation factor came to 0.98 and the activity change, negative = activation was 2.05% (inactive).

`C#CCOCCOCCOCCNc1nc(N2CCN(C(=O)[C@H](Cc3cc4ccccc4[nH]3)n3cc([C@@H](N)C(C)CC)nn3)CC2)nc(N2CCN(C(=O)[C@H](Cc3cc4ccccc4[nH]3)n3cc([C@@H](N)Cc4ccc(O)cc4)nn3)CC2)n1` (some centres undefined): the activation factor was 1.43 and the activity change, negative = activation was -42.8% (inactive).

Take `COc1ccc(C(=O)NNC(=S)NC(=O)c2cc(-c3ccccc3)nc3ccccc23)cc1`: the activation factor was 0.848 and the activity change, negative = activation is 15.2% (inactive).

As to `CC(C)(C)OC(=O)CC[C@@H](C(=O)NCCCCCCCCCCC(=O)N1CCN(C(=O)OC(C)(C)C)CC1)n1cc(CCCCCNC(=O)OC(C)(C)C)nn1`, the activation factor stood at 1.51 and the activity change, negative = activation is -51% (inactive).
